Assay outcomes (PubChem BioAssay)
Only some compounds are listed: those with a hit (about 2.4% of all), similar ones and a draw of the others.
A549 tox-1 = A549 cytotoxicity, counter-screen for Nrf2 inhibitors | A549 ARE-Fluc cells, CellTiter-Fluor viability, 18-24 h | Potency, µM (top dose mostly 46 µM), hits mostly inhibitors | 390,000 compounds, 0.16% hits | AID 504648
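A549 ARE-Fluc cells in 5% FBS OPTI-MEM, 5000 cells/well, rested 2 h then exposed to compounds in concentration-response for 18-24 h at 37 °C. Viability by CellTiter-Fluor fluorescence (Ex 405/Em 525) after 30 min; luciferase luminescence (BugLite, 15 min, RT) read afterwards.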
PINK1 modulator = changes PINK1 expression. PINK1 immunofluorescence, high-content cytometry, 24 h. Potency, µM (top dose mostly 76.6 µM), most hits filed as activators. 410,000 compounds, 0.2% hits; active = well fitted activation curve with a large enough effect; inconclusive = small, poorly fitted or top-dose-only effect; cell line not stated here; note: nearly all actives have a fitted effect of over 65% in size
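Decision-based qHTS: stable cells, 24 h exposure to five compound concentrations, CCCP as control. Fixed cells stained for PINK1 plus nuclear, mitochondrial and cell markers, cytometer read.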
Nrf2 block = Nrf2 pathway inhibition. A549 ARE-Fluc reporter, luciferase luminescence, 18-24 h. Potency, µM (titrated, usually from 46 µM), usual class: inhibitors. 360,000 compounds, 2.1% hits; note: nearly all actives have a fitted effect of over 60% in size
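Nrf2 activity is the BugLite luminescence, read 15 min after reagent at room temperature, following CellTiter-Fluor cytotoxicity readout (30 min, 37C). Compound titrations were applied for 18-24 h to 5000 A549 ARE_Fluc cells/well in 5% FBS OPTI-MEM.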
Epigenetic derep = epigenetic control regulation, reporter derepression. murine LDR cells, GFP reporter derepression, 30 h. Potency, µM (top dose mostly 53.9 µM), most hits filed as activators. 280,000 compounds, 0.2% hits. AID 1865; note: nearly all actives have a fitted effect of over 60% in size
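In this reporter-derepression format, murine cells bearing a silenced integrated CMV-GFP locus incubate with test compound (30 h, 37 C), then are washed and imaged; fluorescent objects of 20–120 um count as induced cells.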
Nrf2 activator = activates Nrf2 signaling; AREc32 ARE-luciferase reporter (MCF7-derived line), luminescence, 24 h; Potency, µM (titrated, usually from 46.1 µM), hits mostly activators; 410,000 compounds, 0.31% hits; AID 624171; note: nearly all actives have a fitted effect of over 65% in size
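AREc32_Fluc, 1000 cells/well, OPTI-MEM + 5% FBS, o/n 37 deg C 5% CO2; 23 nL cpd by pin tool, 24 hr; Steady-Glo 30 min RT, luminescence.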
FLuc enzyme inh = firefly luciferase inhibition, Nrf2 hit validation. shares compounds with Nrf2 block. purified firefly luciferase, luminescence inhibition. Potency, µM (doses to about 57.5 µM), usual class: inhibitors. 1,400 compounds, 4% hits. AID 720522; note: nearly all actives have a fitted effect of over 65% in size
Target sequence (P08659 whole entry, looked up): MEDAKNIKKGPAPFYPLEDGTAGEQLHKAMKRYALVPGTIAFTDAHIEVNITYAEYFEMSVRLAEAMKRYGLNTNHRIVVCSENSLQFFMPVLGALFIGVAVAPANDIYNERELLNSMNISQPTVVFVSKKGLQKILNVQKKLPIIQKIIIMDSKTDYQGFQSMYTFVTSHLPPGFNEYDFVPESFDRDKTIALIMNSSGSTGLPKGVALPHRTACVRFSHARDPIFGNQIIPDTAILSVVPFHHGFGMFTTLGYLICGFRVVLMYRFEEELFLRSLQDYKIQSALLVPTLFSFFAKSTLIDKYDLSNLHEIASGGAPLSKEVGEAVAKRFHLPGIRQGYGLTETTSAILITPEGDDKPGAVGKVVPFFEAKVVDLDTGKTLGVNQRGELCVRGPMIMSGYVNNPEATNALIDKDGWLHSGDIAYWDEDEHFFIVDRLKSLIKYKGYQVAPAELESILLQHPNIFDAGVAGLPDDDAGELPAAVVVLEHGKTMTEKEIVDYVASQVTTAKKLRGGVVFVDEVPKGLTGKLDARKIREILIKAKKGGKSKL
A549 tox-2 = counter-screen for Nrf2 inhibitors: cytotoxicity in A549 ARE cells; Potency, µM (doses to about 46.1 µM), actives largely listed as inhibitors; shares compounds with Nrf2 block; 1,400 compounds, 2% hits; A549 ARE-Fluc cells, cytotoxicity counterscreen;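 note: cells exposed to compounds for 18 to 24 hours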
Nrf2 ARE inh = reduces Nrf2 ARE reporter signal in A549 cells. shares compounds with Nrf2 block. A549 ARE-firefly luciferase reporter, luminescence. Potency, µM (doses to about 46.1 µM), hits mostly inhibitors. 1,400 compounds, 74% hits. AID 720524; note: nearly all actives have a fitted effect of over 65% in size
Numbers stand for hits; - = inactive; ? = inconclusive; . = no result shown; [ ] = dose if it differs, or a comment. Unless noted, calls come from the whole dose curve; as a rule, active = well fitted curve in the direction sought with a large enough effect; inconclusive = small, poorly fitted or top-dose-only effect, or another doubt; inactive = no such curve, though single readings can be large; an effect the other way counts as inactive or inconclusive.

SMILES | A549 tox-1 | PINK1 modulator | Nrf2 block | Epigenetic derep | Nrf2 activator | FLuc enzyme inh | A549 tox-2 | Nrf2 ARE inh
Cc1ccc(-n2ncc3c2CCCC3NC(=O)c2ocnc2C)cc1C (configuration not stated) | - | - | 2.3µM | . | - | - | - | 3.3µM
Cc1ccc(C(C)(C)C)cc1S(=O)(=O)N1CCC(C(=O)N2CCN(c3ccc(O)cc3)CC2)CC1 | - | - | 9.2µM | . | - | ? | - | .
Cc1nn(Cc2ccccc2)c(Cl)c1/C=N/NC(=O)c1cccnc1 | ? | - | ? | - | - | . | . | .
Cc1cc2c(s1)c1cnn(Cc3ccccc3F)c(=O)c1n2Cc1ccccc1F | - | . | - | . | . | . | . | .
O=C(c1cc(COc2ccc3ncccc3c2)on1)N1CCCC1 | - | - | 4.11µM | . | - | ? | - | ?
CC(=O)N(C)C | . | . | . | - | . | . | . | .
CCNc1nc(C#N)nc(N2CCCCC2)n1 | - | - | 4.6µM | . | . | - | - | 7.3µM
Cc1ccc(-c2noc(C3CCN(S(=O)(=O)c4ccc5c(c4)OCCO5)CC3)n2)o1 | - | - | 6.5µM | - | - | - | - | 12µM
O=S(=O)(c1ccc(S(=O)(=O)N(Cc2cccs2)CC2CCCO2)cc1)N1CCCCC1 (configuration not stated) | - | - | . | - | - | . | . | .
COc1ccc(Cl)cc1NC(=O)c1cc2c(=O)n3ccccc3nc2s1 | - | - | 1.64µM | - | - | - | ? | 23.1µM
COCCNc1ccc2cc(S(=O)(=O)N3CCCCC3)ccc2n1 | - | - | - | - | - | . | . | .
Cc1cc(=O)[nH]c(N/N=C/c2ccccn2)n1 | - | - | - | - | - | . | . | .
Cc1ccc(OCc2cc(C(=O)NC3CCCCC3)no2)cn1 | - | - | - | . | - | . | . | .
CC(C)CCCCCCCCCCCCC(=O)NCC(=O)NC1C(O)C(O)C(Nc2ncnc3nc[nH]c23)OC1C(O)CO (configuration not stated) | 0.73µM | - | 0.058µM | . | - | - | ? | 0.013µM
CCN(C(=O)Cn1nc(Cc2ccncc2)c2ccccc2c1=O)c1cccc(Cl)c1 | - | - | - | - | - | . | . | .
CC(=NNc1nc2ccccc2o1)c1ncccn1 | - | - | 3.3µM | . | ? | 19µM | ? | .
O=S(=O)(c1ccc2ccccc2c1)N1CCC(c2nc(-c3ccncc3)no2)CC1 | - | - | 4.1µM | - | - | - | - | ?
O=C(Nc1nc(-c2ccc(S(=O)(=O)N3CCCCCC3)cc2)cs1)c1ccccc1 | . | - | 2.91µM | - | - | - | - | 4.11µM
CCc1ccccc1N1CC(c2nc3ccccc3n2CCCCOc2ccccc2OC)CC1=O (configuration not stated) | ? | - | ? | - | - | . | . | .
c1ccc(CNc2ncnc3ccccc23)cc1 | - | - | 4.6µM | - | - | - | - | 6.5µM
CCCCCc1ccc(OCCOCCn2c[n+](C)c3ccccc32)c(CCCCC)c1 | - | - | 7.3µM | - | - | - | ? | .
COC(=O)c1ccc(CN2C[C@H](Sc3ccccn3)C[C@H]2C(=O)N(C)C)cc1 | . | - | . | . | . | . | . | .
Cc1ccc(C)c(NC(=O)CSc2nnc(CCNC(=O)OC(C)(C)C)o2)c1 | - | - | - | - | - | . | . | .
O=C(Nc1nc(-c2cccs2)cs1)c1ccc(S(=O)(=O)N2CCCC2)cc1 | ? | - | 9.2µM | - | - | - | - | ?
COc1cc(OC)c(/C=C/c2cc[n+](C)c3ccccc23)c(OC)c1 | . | ? | . | . | . | - | - | 3.66µM
SMILES | A549 tox-1 | PINK1 modulator | Nrf2 block | Epigenetic derep | Nrf2 activator | FLuc enzyme inh | A549 tox-2 | Nrf2 ARE inh
COc1cc(OC)c(/C=C/c2ccc3ccccc3n2)c(OC)c1 | . | . | . | . | . | - | ? | 6.5µM
CN(CCO)C(=O)c1cn(C2CCCN(Cc3ccc4ccccc4c3)C2)nn1 (configuration not stated) | . | - | . | . | . | . | . | .
O=c1c2oc3ccccc3c2n(Cc2ccccc2Cl)c(=O)n1Cc1ccco1 | - | - | - | - | - | . | . | .
CSCCC(NC(=O)CCC(=O)OCC(=O)[C@@]1(O)CCC2[C@@H]3CCC4=CC(=O)C=C[C@]4(C)C3[C@@H](O)C[C@@]21C)C(=O)O (some centres not stated) | - | - | 0.21µM | . | - | - | - | 0.058µM
COc1ccc(CCNC(=O)C(C)n2nc(C)c3c(C)n(-c4ccc(C)cc4)nc3c2=O)c(OC)c1 (configuration not stated) | ? | - | 5.8µM | . | - | - | - | 5.8µM
O=S(=O)(c1ccc2c(c1)OCCO2)N1CCC(c2nc3ccccc3s2)CC1 | -[1.84 µM] | 11µM | 3.3µM | - | - | - | - | -
COc1ccc(-c2nnc(NC(=O)c3ccc(S(=O)(=O)N4CCc5ccccc5C4)cc3)o2)cc1 | - | - | 2.82µM | - | - | - | - | 8.2µM
Cc1cc(C)nc(Nc2nc3ccccc3o2)n1 | - | - | ? | - | - | . | . | .
CCc1ccc(CNC(=O)CSc2c3c(nc4ccc(Cl)cc24)CCCC3)cc1 | - | - | - | - | - | . | . | .
Cc1cc(C)cc(C(=O)Nc2ccc(-c3cn4cccnc4n3)cc2)c1 | - | - | 9.2µM | - | - | - | - | ?
CC(=O)N1c2ccc(S(=O)(=O)N3CCC(C(=O)Nc4cccc(C)n4)CC3)cc2CC1C (configuration not stated) | - | - | 1.46µM | . | - | - | - | 5.8µM
O=C(COc1ccccc1C(=O)Nc1ccccc1)Nc1ccccc1Cl | . | - | . | . | . | . | . | .
COc1ccc(OC)c(C(=O)N(Cc2cc3cccc(C)c3nc2N2CCC(O)CC2)C2CC2)c1 | . | - | . | . | . | . | . | .
COc1ccc2oc(-c3ccc(NC(=O)c4ccc(N5CCOCC5)c([N+](=O)[O-])c4)cc3)nc2c1 | - | - | - | - | - | . | . | .
Cc1ccc(-c2noc(C3CCCN(S(=O)(=O)c4ccc5ccccc5c4)C3)n2)o1 (configuration not stated) | - | - | ? | - | - | . | . | .
Cc1ccc(CNc2ccc(-c3nc(-c4ccncc4)no3)cc2[N+](=O)[O-])cc1 | - | - | - | - | - | . | . | .
COc1ccc(NC(=O)CCS(=O)(=O)c2ccc(Br)s2)cc1 | - | - | - | . | - | . | . | .
O=C1CC(c2ccc(Cl)cc2)Sc2nc(-c3ccc(F)cc3)nn21 (configuration not stated) | - | - | - | - | - | . | . | .
CC(Sc1nc2ccccc2c(=O)n1C)C(=O)Nc1ccc2c(c1)OCCO2 (configuration not stated) | - | - | 5.2µM | . | - | - | - | ?
COc1ccc(C)cc1NC(=O)Cn1c(=O)cc(C)c2c(C)nn(C)c21 | - | - | 5.8µM | - | - | - | - | 2.31µM
Cc1nc2ccccn2c1C(=O)NC1CCCc2ccccc21 (configuration not stated) | - | - | 1.64µM | - | - | - | - | 4.61µM
Clc1ccc(-n2cccc2CN2CCOc3ccc(CN4CCOCC4)cc3C2)nc1 | . | - | . | . | . | . | . | .
Cc1cc(C)c(S(=O)(=O)N2CCN(S(=O)(=O)N3CCCCCC3)CC2)c(C)c1 | - | - | - | . | - | . | . | .
COC(=O)c1ccc(CN2CCC3(CCC(CNC(=O)c4ccco4)O3)CC2)cc1 (configuration not stated) | . | - | . | . | . | . | . | .
O=[N+]([O-])c1ccc([S+](=O)([O-])N2CCN([S+](=O)([O-])c3ccc4c(c3)OCCO4)CC2)c([N+](=O)[O-])c1 | - | . | - | . | . | . | . | .
Cc1csc2ncnc(NC3CCN(Cc4ccccc4)CC3)c12 | - | - | 9.2µM | - | - | - | - | 4.11µM
